Reference: article PMC5540273 (PLoS ONE, 2017)

What was measured:
Conditions in all cases: concentration: 1 μM, replicates: in singlicate; n = 1
MYO3B = test system: MYO3B
NDR1 = test system: T1, NDR1
T1 construct: gene STK38

NDR2 = test system: NDR2
NEK10 = test system: NEK10
NEK11 = test system: NEK11
NEK1 = test system: NEK1
NEK2 = test system: NEK2
NEK3 = test system: NEK3
NEK4 = test system: NEK4
NEK5 = test system: NEK5
NEK6 = test system: NEK6
NEK7 = test system: NEK7
NEK9 = test system: NEK9
NIK = test system: T2, NIK
T2 construct: gene MAP3K14

NIM1 = test system: T3, NIM1
T3 construct: gene MGC42105

NLK = test system: NLK
OSR1 = test system: T4, OSR1
T4 construct: gene OXSR1

PAK1 = test system: PAK1
PAK2 = test system: PAK2
PAK3 = test system: PAK3
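Further: KINOMEscan kinase panel screen.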

Row | Compound | %Inh (MYO3B) [%] | %Inh (NDR1) [%] | %Inh (NDR2) [%] | %Inh (NEK10) [%] | %Inh (NEK11) [%] | %Inh (NEK1) [%] | %Inh (NEK2) [%] | %Inh (NEK3) [%] | %Inh (NEK4) [%] | %Inh (NEK5) [%] | %Inh (NEK6) [%] | %Inh (NEK7) [%] | %Inh (NEK9) [%] | %Inh (NIK) [%] | %Inh (NIM1) [%] | %Inh (NLK) [%] | %Inh (OSR1) [%] | %Inh (PAK1) [%] | %Inh (PAK2) [%] | %Inh (PAK3) [%]
1 | COc1ccc(COc2cc(-n3cnc4ccccc43)sc2C(N)=O)cc1 [GSK1024304] | 0 | 6 | 0 | 19 | 0 | 0 | 0 | 0 | 0 | 7 | 0 | 0 | 5 | 10 | 28 | 0 | 14 | 1 | 4 | 1
2 | O=C1NC(=O)C(N2CCc3ccccc32)=C1c1cccc(Cl)c1 [SB-408010] | 21 | 6 | 7 | 43 | 0 | 3 | 12 | 14 | 0 | 0 | 9 | 0 | 0 | 0 | 0 | 12 | 0 | 9 | 44 | 0
3 | O=C(Nc1cccc(-c2nn3ncccc3c2-c2ccnc(Nc3cccc(C(F)(F)F)c3)n2)c1)c1c(F)cccc1F [GSK299495] | 4 | 0 | 0 | 17 | 19 | 0 | 0 | 11 | 0 | 13 | 0 | 0 | 0 | 0 | 25 | 70 | 23 | 0 | 0 | 10
4 | O=C(NCCCN1CCOCC1)c1cccc(Nc2nccc(Nc3ccc(Oc4ccccc4)cc3)n2)c1 [GW663929] | 0 | 40 | 41 | 0 | 13 | 11 | 6 | 5 | 0 | 24 | 15 | 28 | 28 | 3 | 28 | 27 | 0 | 9 | 15 | 0
5 | CN1c2ccc(CNc3ccc(F)cc3)cc2-c2c(cnn2C)S1(=O)=O | 0 | 16 | 0 | 0 | 0 | 1 | 0 | 28 | 0 | 0 | 0 | 0 | 0 | 0 | 0 | 0 | 0 | 0 | 14 | 0
6 | NS(=O)(=O)CCc1cccc(Nc2nccc(-c3c(-c4cccc(NC(=O)c5c(F)cccc5F)c4)nn4ccccc34)n2)c1 [GSK336735] | 4 | 18 | 0 | 7 | 0 | 0 | 22 | 0 | 19 | 8 | 8 | 11 | 57 | 4 | 15 | 84 | 10 | 26 | 12 | 36
7 | COc1cc(Nc2nccc(N3CCC(NC(=O)c4cccc(NC(C)=O)c4)C3)n2)cc(OC)c1OC (stereo not drawn) [GSK1379754] | 0 | 19 | 0 | 20 | 0 | 48 | 7 | 54 | 24 | 100 | 37 | 68 | 49 | 23 | 5 | 0 | 6 | 20 | 20 | 26
8 | CC(C)(C)n1cnc2c(N)ncnc21 [SKF-97359] | 5 | 0 | 0 | 12 | 14 | 0 | 0 | 42 | 0 | 0 | 0 | 0 | 0 | 33 | 17 | 2 | 0 | 0 | 0 | 0
9 | O=C(Nc1n[nH]c2cc(-c3cccc(F)c3)ccc12)C1CC1 [SB-735464] | 0 | 25 | 11 | 0 | 37 | 0 | 0 | 23 | 14 | 0 | 3 | 0 | 0 | 9 | 12 | 86 | 0 | 0 | 30 | 44
10 | CCCCCc1nc2c(N)ncnc2n1CCCCC [SKF-97255] | 10 | 31 | 7 | 16 | 0 | 18 | 0 | 28 | 0 | 0 | 2 | 0 | 0 | 0 | 27 | 0 | 0 | 12 | 67 | 4
11 | Cc1cccc(Cn2ccn3c(=O)cc(N4CCOCC4)nc23)c1 [GSK2297542] | 0 | 33 | 0 | 14 | 6 | 12 | 15 | 15 | 16 | 19 | 2 | 0 | 15 | 0 | 8 | 15 | 19 | 18 | 25 | 3
12 | CCc1nc(-c2cccc(C)c2)c(-c2ccnc(NCc3ccccc3)c2)s1 | 0 | 0 | 0 | 0 | 0 | 7 | 0 | 24 | 0 | 0 | 0 | 0 | 0 | 0 | 0 | 21 | 0 | 30 | 27 | 22
13 | c1ccc(-c2cc(-c3c[nH]nc3-c3ccccn3)ccn2)cc1 [GW576604] | 0 | 17 | 23 | 19 | 3 | 0 | 0 | 2 | 0 | 0 | 0 | 0 | 17 | 24 | 20 | 44 | 0 | 16 | 13 | 16
14 | Cc1c2ccc(N(C)c3ccnc(Nc4cccc(S(N)(=O)=O)c4)n3)cc2nn1Cc1ccccc1.Cl.Cl [GW787226] | 41 | 51 | 1 | 0 | 0 | 32 | 0 | 22 | 6 | 0 | 0 | 0 | 0 | 0 | 0 | 5 | 0 | 32 | 49 | 28
15 | O=c1cc(N2CCOCC2)nc2n(Cc3cccc(F)c3)ccn12 [GSK2297430] | 0 | 0 | 0 | 24 | 0 | 0 | 0 | 0 | 0 | 0 | 0 | 0 | 7 | 7 | 0 | 0 | 1 | 18 | 9 | 79
16 | CC(=O)Nc1ccc(COc2ccc(Nc3ccnc4cc(-c5ccccn5)ccc34)cc2)cc1.Cl [GW440148] | 2 | 20 | 37 | 3 | 0 | 0 | 8 | 6 | 0 | 10 | 0 | 0 | 20 | 0 | 23 | 0 | 0 | 15 | 0 | 22
17 | Cn1ccc2ncnc(Oc3ccc(NC(=O)Nc4ccncc4)c(Cl)c3)c21 | 13 | 0 | 17 | 14 | 0 | 0 | 0 | 24 | 0 | 3 | 0 | 0 | 0 | 0 | 0 | 0 | 0 | 16 | 2 | 0
18 | COc1ccc(Nc2nccc(N3CCC(NC(=O)Nc4cccc(C(C)=O)c4)C3)n2)cc1 (stereo not drawn) [GSK1379731] | 0 | 0 | 0 | 13 | 15 | 0 | 0 | 0 | 13 | 3 | 0 | 0 | 0 | 2 | 12 | 0 | 16 | 0 | 6 | 0
19 | O=C(c1ccc(-c2cc(-c3c[nH]nc3-c3ccccn3)ccn2)cc1)N1CCOCC1 [GW812171] | 0 | 44 | 0 | 18 | 0 | 0 | 0 | 25 | 0 | 0 | 2 | 0 | 0 | 32 | 0 | 0 | 0 | 7 | 0 | 0
20 | CSc1ccc(-c2cc3ncnc(SCC(=O)O)c3s2)cc1 | 1 | 1 | 0 | 26 | 0 | 2 | 0 | 31 | 0 | 0 | 17 | 8 | 0 | 0 | 0 | 26 | 0 | 0 | 0 | 0
21 | Cc1nnc(-c2ccc(C)c(-c3ccc(C(=O)Nc4ccc(NS(C)(=O)=O)cc4)cc3)c2)o1 [GW702865] | 0 | 20 | 18 | 6 | 33 | 0 | 0 | 0 | 0 | 8 | 0 | 0 | 7 | 16 | 19 | 0 | 0 | 10 | 0 | 0
